This is an account of results in the supplement of paper PMC11417369.

Whole data set: some 25,000 sequences, median “ln(normalized median fluorescence intensity)” near 9.3, cut for the highest 2% near 10. Shown is part of a subset that was picked to be rich in the highest values.

This assay relates to PF3D7_0420300 AP2 domain 1 (GST-tagged). The assay can be described thus: gcPBM binding intensity (ln(normalized median fluorescence intensity)); higher = stronger DNA binding. Put shortly: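 An Agilent 4 × 180k array of primer-extended double-stranded 36-bp intergenic genomic probes, with negative controls, was incubated for 1 h with GST-tagged P. falciparum DNA-binding domains expressed in E. coli. Alexa488 anti-GST antibody detected bound protein, scanned at 488 nm. Binding intensity is the highest Masliner-normalised natural-log median intensity across replicate spots of either probe orientation.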
CTCAACAAAATATGAGTGCATTGTTATTACATATAT: the “gcPBM binding intensity (ln)” value came out at 9.32.
As to “TGTTGATTTATCCTGTGTACGGATATATATCTTTCA [XGTACX_site7826]”, the “gcPBM binding intensity (ln)” value came to 9.27.
Next, “AAAAAAAAAAAAAACACACACATATATATATATATA [CACACA_site1891]”: 9.55.
Take “AGTTAATGAATAGGCACACATATATCTGTATAAATA [CACACA_site4448]”: the “gcPBM binding intensity (ln)” value amounted to 9.47.
“TACACAAGCAGACACACACACATATATATATATATA [CACACA_site1270]”: the “gcPBM binding intensity (ln)” value is 9.72.
The result for “ATAAAAAGGAGACACACACACACACGCATATTTATA [CACACA_site6551]” reads 10.3; that for “TATAACTTTTTTATTACACACCTATGTAATATTATA [CACACA_site944]”, 9.37; that for “AAAAAAAAAAAAAACACACATACACGCCCACCCATA [CACACA_site3391]”, 10.2.
Next, “AAAAAAAATATGAAAACACACATATATAAATAAATA [CACACA_site113]”: 9.55.
Take “CACAGATAAATTAACACACACACACCCATATATATA [CACACA_site3960]”: the “gcPBM binding intensity (ln)” value was 10.1.
On to “TAACCATACATACATACACACACACCCACATATATA [CACACA_site8951]”, for which the “gcPBM binding intensity (ln)” value came out at 10.1.
Next, “AAAAAAAAAAGACACACACACACATACACATACATA [CACACA_site7362]”: 10.2.
For the sequence “TACAGATATTATTGCACACATATAAAATACCCCCAA [CACACA_site6014]”, the “gcPBM binding intensity (ln)” value is 9.89.
Turning to “TAATTTTTTTAAGAGAGTACATGACTCAACAGTTTA [XGTACX_site3103]”, the “gcPBM binding intensity (ln)” value amounted to 8.76.
For the sequence “ACCTATTTCAAACACACACACACACCCACAAACATA [CACACA_site977]”, the “gcPBM binding intensity (ln)” value came out at 10.4.
For the sequence “CTAGCAAATACATACACACACACACCGATACAGATA [CACACA_site5853]”, the “gcPBM binding intensity (ln)” value was found to be 10.2.
The result for “GTTACACCAACAAACACACACACACCCACCCACAAA [CACACA_site2427]” reads 10.2; that for “TACCCTGATCGGCATGCATGTAAGTAACAAATATAT [TGCATGCA_site153]”, 9.22.
Take “AAAAAAAAAAAACACACACACACACTAGTACATACA [CACACA_site4551]”: the “gcPBM binding intensity (ln)” value amounted to 10.2.
In the case of “TTAAAAAAAAAACACACACACATACCCATATATATA [CACACA_site5768]”, the “gcPBM binding intensity (ln)” value came to 9.97.
As for “AGATAAAATAAATACACACACATAAATACGTACAAA [CACACA_site4739]”, the “gcPBM binding intensity (ln)” value worked out at 10.2.
The result for “AATTAATGGAAACAAGTCAAATGATCTTTATGCATA [TGCATGCA_negctrl_site540]” reads 9.13.
Next, “TATTTATATTTATATACACACATACATATTTATATT [CACACA_site6535]”: 9.57.
On to “TTTTTTTTTTATTTTGCACACTTCTAATTTAGTTCT [CACACA_site5828]”, for which the “gcPBM binding intensity (ln)” value is 9.45.
The result for “AAAAAAAAAAAAGAAACACACACATATATATATATA [CACACA_site8525]” reads 9.69; that for “AGAAAAGAGAAATGGGCACACACACCCATATTATAT [CACACA_site8433]”, 9.66.
The result for “TATTAAACTGGACACACACACACACCCATATATAAA [CACACA_site4579]” reads 10.2; that for “AAATAATTCATATGTTGTACAGTAATTAAATTTTCT [XGTACX_site6343]”, 9.08.
“CATACACCCATACATACACACATACAGATATATATA [CACACA_site5123]”: the “gcPBM binding intensity (ln)” value was 9.74.
The result for “TATAAACACCCATATAAACACACATATAAACCAACA [CACACA_site8790]” reads 9.79.
Next, “AAAAAAAAAAAACACACACACAAATACAAATGGTAA [CACACA_site1720]”: 10.1.
The result for “AAAATACCCGGACACACACACATATATATATATATT [CACACA_site6137]” reads 9.96; that for “ATTAAATACATTAACACACACACAAATATATACATA [CACACA_site2881]”, 10.1; that for “TTAACAAAGAAACACACACACACACCCAAAAAAAAA [CACACA_site516]”, 10.2.
Take “TTTAATTTTTATATAACACACATATTGTAATTATGT [CACACA_site4566]”: the “gcPBM binding intensity (ln)” value amounted to 9.38.
The result for “TATTCCCCCAAACACACACACACACCCACATACCAC [CACACA_site2304]” reads 10.3; that for “TATATACACCCACATACACACAAATAAAAAAACACC [CACACA_site3414]”, 9.98; that for “GTTCATAAATTAAACACACACACACGGCTGGATACC [CACACA_site7545]”, 10.1.
Next, “CACGCATACAGACACACACACACACGGATATAAATA [CACACA_site6445]”: 10.3; “AAAAAATTCATATATACACACACGCACATATATATA [CACACA_site4226]”: 9.84; “TTAATGGAAAAATAGGCACACACACCGATATACATA [CACACA_site8356]”: 9.94.
In the case of “AATTAATATTTAAATTGTACATGAACATTTTAATGT [XGTACX_site462]”, the “gcPBM binding intensity (ln)” value came out at 8.97.
As to “AGAAATATATCTATTTGTCCGTATATTCATATTTAT [XGTACX_site8427]”, the “gcPBM binding intensity (ln)” value was 9.4.
The result for “AATATATACATACATACATGCACATATATATATATA [TGCATGCA_site393]” reads 9.36.
